{"source": "PubChem BioAssay AID743315", "about": "(Broad Institute, 2014)", "note": "Results with a measured potency or affinity are listed apart. Values without a mark were called inactive. The source made the active and inactive calls.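 Rule for the calls: active = cell killing, with a fitted active concentration at or below twice the top valid dose tested; inconclusive = flat curve with moderate cell loss, or an unreliable fit; inactive = effect in the rising direction, plus the rest.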", "data": [{"experiment": "HEK293T cell cytotoxicity, dose response, cytotoxicity control, plate reader, dry powder, set 10 (AID 743315)", "conditions": "HEK293T viability, CellTiter-Glo ATP luminescence, 72 h; series mostly up to 26 µM; activity change, negative = cytotoxicity: at the top concentration", "units": {"activity change, negative = cytotoxicity": "%"}, "values": [{"smiles": "Cc1ccc(C(C)C)c(OCCn2c(=S)[nH]c3ccc(Cl)cc32)c1", "activity change, negative = cytotoxicity": 25}, {"smiles": "Cc1ccc(C)c(OCCn2c(=S)[nH]c3ccccc32)c1", "activity change, negative = cytotoxicity": -28.3}, {"smiles": "Cc1ccc(C(C)C)c(OCCn2c(=S)[nH]c3c(Cl)cccc32)c1", "activity change, negative = cytotoxicity": 30.9}, {"smiles": "S=c1[nH]c2ccccc2n1CCOc1ccc(Cl)cc1", "activity change, negative = cytotoxicity": -22.7}, {"smiles": "Cc1ccc(C(C)C)c(OCCn2c(=S)[nH]c3c(C)cccc32)c1", "activity change, negative = cytotoxicity": 28}, {"smiles": "Cc1ccc(OCCn2cnc3ccccc32)cc1", "activity change, negative = cytotoxicity": -28.6}, {"smiles": "CC(C)c1ccccc1NCCn1c(=S)[nH]c2ccccc21", "activity change, negative = cytotoxicity": 29.9}, {"smiles": "Cc1cccc(OCCn2c(=S)[nH]c3ccc(C(F)(F)F)cc32)c1", "activity change, negative = cytotoxicity": 8.08}, {"smiles": "Cc1ccc(C(C)C)c(OCCn2c(=S)[nH]c3cccc(F)c32)c1", "activity change, negative = cytotoxicity": 2.92}, {"smiles": "Cc1ccc(C(C)C)c(OCCn2c(=S)[nH]c3cc(F)ccc32)c1", "activity change, negative = cytotoxicity": -57.5}, {"smiles": "Fc1ccccc1OCCn1c(=S)[nH]c2ccccc21", "activity change, negative = cytotoxicity": -11.8}, {"smiles": "S=c1[nH]c2ccccc2n1CCOc1ccccc1Cl", "activity change, negative = cytotoxicity": 12.9}, {"smiles": "Cc1ccc2c(c1)[nH]c(=S)n2CCOc1ccccc1", "outcome": "inactive"}, {"smiles": "Cc1cccc(OCCn2c(=S)[nH]c3cc(C(F)(F)F)ccc32)c1", "activity change, negative = cytotoxicity": -7.49}, {"smiles": "Cc1ccc(OCCn2c(=S)[nH]c3ccccc32)cc1", "activity change, negative = cytotoxicity": -44.4}, {"smiles": "Fc1cccc(OCCn2c(=S)[nH]c3ccccc32)c1", "activity change, negative = cytotoxicity": 5.7}, {"smiles": "Fc1ccc2c(c1)[nH]c(=S)n2CCOc1ccccc1", "outcome": "inactive"}, {"smiles": "Fc1cccc2c1[nH]c(=S)n2CCOc1ccccc1", "outcome": "inactive"}, {"smiles": "COc1ccccc1OCCn1c(=S)[nH]c2ccccc21", "activity change, negative = cytotoxicity": 16.7}, {"smiles": "Cc1ccc(OCCn2cnc3ccccc32)c(C(C)C)c1", "activity change, negative = cytotoxicity": -41.6}]}]}
